In PubChem BioAssay AID504652 (National Center for Advancing Translational Sciences (NCATS), 2011):
Screen size: about 360,000 compounds; about 11,000 (3.1%) were called active. The sample holds actives, similar compounds and a random draw of the others, so the mix is not that of the screen. No stated cut-off is given here; in the data, active means activity change below about -30%; inactive means the rest.

Molecular target: D(1A) dopamine receptor (Homo sapiens) (UniProt P21728)
Assay: Antagonist of Human D 1 Dopamine Receptor: qHTS
Settings: HEK293 TREx D1 cells, calcium flux, dopamine EC80; at 10 µM; hits give low values
Outline: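 HEK293 T-REx cells expressing inducible, force-coupled D1 receptor; no-wash Ca dye, 30–90 min RT. Cmpd → 180 s read at 1 Hz → EC80 DA → 180 s read.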
On the % scale 0 is the no-effect control and ±100 the full control effect.

Chain of D(1A) dopamine receptor (Homo sapiens) (P21728 whole entry, looked up): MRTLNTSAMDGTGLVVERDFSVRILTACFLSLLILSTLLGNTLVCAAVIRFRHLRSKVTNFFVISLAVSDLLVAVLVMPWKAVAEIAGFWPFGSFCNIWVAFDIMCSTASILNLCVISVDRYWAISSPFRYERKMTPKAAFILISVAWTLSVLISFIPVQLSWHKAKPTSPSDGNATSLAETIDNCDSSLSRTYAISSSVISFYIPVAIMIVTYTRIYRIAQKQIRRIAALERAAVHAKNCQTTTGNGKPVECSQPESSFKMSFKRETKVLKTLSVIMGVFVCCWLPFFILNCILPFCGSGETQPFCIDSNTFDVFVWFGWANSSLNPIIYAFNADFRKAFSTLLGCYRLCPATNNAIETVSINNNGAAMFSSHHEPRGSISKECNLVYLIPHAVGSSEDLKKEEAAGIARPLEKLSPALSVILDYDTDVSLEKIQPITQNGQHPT

Activity change, negative = inhibition, active:
COc1ccc(NC(=O)/C(Cl)=C(/Cl)S(=O)Cc2ccc(C)cc2)cn1 (stereo not given) -37.4%
N/C(=N\OC(=O)Nc1ccccc1)c1ccno1 -30.9%
Cc1ccc(NC2=C(c3ccc(C(F)(F)F)cc3)C(=O)c3ccccc32)cc1F -32.9%
CCc1ccc(Oc2coc3cc(OC(=O)c4cc5ccccc5oc4=O)ccc3c2=O)cc1 -33.2%
Cn1c(=N)n(CC(O)c2cccs2)c2ccccc21 (stereo not given) -34.7%
CCSc1nsc(NC(=O)Nc2cccc(C(C)=O)c2)n1 -35%

Activity change, negative = inhibition, inactive:
O=C(COC(=O)Cc1c[nH]c2ccccc12)NCCc1ccccc1 -2.05%
C#CCOCCOCCOCCNc1nc(N2CCN(C(=O)[C@H](Cc3ccc(O)cc3)n3cc(C(N)CC(C)C)nn3)CC2)nc(N2CCN(C(=O)[C@H](CCC(=O)O)n3cc(C(N)[C@H](C)CC)nn3)CC2)n1 (stereo not given in full) -5.53%
Cc1ccsc1/C=N/n1c(=S)[nH]nc(C)c1=O 0.744%
COc1cc2[nH]c(=O)n(Cc3ccc(C(=O)NC4CCN(Cc5ccccc5)CC4)cc3)c(=O)c2cc1OC 8.55%
Cc1ccc(CNS(=O)(=O)c2ccc(-c3cc(C(F)(F)F)on3)s2)cc1 0.708%
NS(=O)(=O)c1ccc2nc(NC(=O)C3=COCCO3)sc2c1 1.85%
COc1cccc(NC(=O)C(=O)NCC(c2ccc3c(c2)OCO3)N2CCN(C)CC2)c1 (stereo not given) 27.8%
CC(=O)NC1=NN(C(C)=O)C(C)(c2ccc(Cl)s2)S1 (stereo not given) 2.68%
C/C=C/C(=O)OCc1csc(CC(=O)Nc2ccccc2C)n1 -6.19%
CCn1c(=O)c2cc(C(=O)NCCc3ccc(Cl)cc3)sc2c2ccccc21 3.78%
COc1cc2c(=O)c(S(=O)(=O)c3ccc(C(C)C)cc3)cn(Cc3ccccc3C)c2cc1OC 22.6%
CCCOc1ccc(C2=CSC3=NCCN23)cc1Cl 3.06%
Cc1cccc(NC(=O)C2CCN(S(=O)(=O)c3c(C)noc3/C=C/c3ccco3)CC2)c1 -5.72%
CCc1cc2c(cc3c(=O)n(CC(=O)N4CCN(c5cc(Cl)ccc5C)CC4)ncn32)s1 5.41%
Cc1ccc(S(=O)(=O)N2CCN(C)CC2)cc1 0.986%
Cc1ccc(C(=O)Cn2cccn2)cc1 -6.01%
CCn1cc(C(=O)NCCc2ccccc2)c(=O)c2cc(S(=O)(=O)N3CCCCCC3)ccc21 -7.94%
O=C(NCc1ccco1)c1nn2cccnc2c1Cl 15.7%
COc1cccc(NS(=O)(=O)c2ccc(-c3coc(C)n3)cc2)c1 -22%
